# Test results reported in ChEMBL document CHEMBL1201862, “PubChem BioAssay data set” (2004).
# The whole screen tested about 400,000 compounds, of which about 2,100 (0.53%) were called active. Not shown: some 14% with an inconclusive outcome. The rule behind the calls is not given here. Only a selection was taken, and actives are over-represented in it overall.
# Target: Ataxin-2 (Homo sapiens) (UniProt Q99700)
# Assay: qHTS for Inhibitors of ATXN expression.
# Format: functional
# Ataxin-2 (Homo sapiens), sequence (Q99700 whole entry): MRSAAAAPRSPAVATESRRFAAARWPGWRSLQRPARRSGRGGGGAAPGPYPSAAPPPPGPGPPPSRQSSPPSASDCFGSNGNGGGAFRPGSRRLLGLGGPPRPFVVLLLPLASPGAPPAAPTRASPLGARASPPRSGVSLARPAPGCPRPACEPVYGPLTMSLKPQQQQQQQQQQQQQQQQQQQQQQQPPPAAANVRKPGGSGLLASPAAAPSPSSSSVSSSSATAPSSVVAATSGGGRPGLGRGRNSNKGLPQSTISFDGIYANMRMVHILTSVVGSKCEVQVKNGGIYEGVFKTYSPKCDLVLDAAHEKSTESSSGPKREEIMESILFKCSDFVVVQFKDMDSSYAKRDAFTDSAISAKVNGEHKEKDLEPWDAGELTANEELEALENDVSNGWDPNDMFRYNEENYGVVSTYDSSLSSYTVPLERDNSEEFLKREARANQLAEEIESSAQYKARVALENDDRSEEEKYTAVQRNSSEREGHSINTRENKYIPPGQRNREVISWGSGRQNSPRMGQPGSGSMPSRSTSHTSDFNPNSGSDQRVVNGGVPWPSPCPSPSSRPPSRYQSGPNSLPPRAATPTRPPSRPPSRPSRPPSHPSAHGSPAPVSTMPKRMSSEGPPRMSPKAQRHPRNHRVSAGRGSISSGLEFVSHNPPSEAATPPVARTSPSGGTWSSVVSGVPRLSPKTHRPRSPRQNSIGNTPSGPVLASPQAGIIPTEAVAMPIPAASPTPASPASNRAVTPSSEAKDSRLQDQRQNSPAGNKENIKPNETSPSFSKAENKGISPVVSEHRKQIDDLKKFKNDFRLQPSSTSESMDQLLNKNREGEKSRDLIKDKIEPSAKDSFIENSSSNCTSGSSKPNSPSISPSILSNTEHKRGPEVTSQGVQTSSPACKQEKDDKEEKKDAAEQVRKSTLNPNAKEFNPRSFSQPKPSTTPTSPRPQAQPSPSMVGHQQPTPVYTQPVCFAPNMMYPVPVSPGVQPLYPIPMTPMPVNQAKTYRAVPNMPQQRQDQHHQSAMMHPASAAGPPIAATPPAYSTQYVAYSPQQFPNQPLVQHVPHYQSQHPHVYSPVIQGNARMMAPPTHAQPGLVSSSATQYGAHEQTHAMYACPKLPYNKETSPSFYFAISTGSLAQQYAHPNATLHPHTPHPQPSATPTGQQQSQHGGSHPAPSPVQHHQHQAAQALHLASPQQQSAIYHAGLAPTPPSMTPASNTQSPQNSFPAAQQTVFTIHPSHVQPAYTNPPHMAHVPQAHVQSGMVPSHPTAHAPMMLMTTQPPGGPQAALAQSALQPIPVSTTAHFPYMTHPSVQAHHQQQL
row,Compound,Potency
1,COc1ccc(CN2C(=O)c3cccnc3C2=O)cc1S(=O)(=O)N1CCOc2ccccc21,inactive
2,Clc1cccc(Nc2nc(-c3ccncc3)cs2)c1,inactive
3,Cc1cc(C)c2nc3nc(C)c(C)cc3c(N)c2c1,inactive
4,CCC[C@@H](CN[C@@H](CNC)[C@H](C)CC)NCC1CCC(C(C)(C)C)CC1 (stereo partly drawn),35.5 µM (active)
5,CC(C(=O)NC1CCCCC1)N(Cc1ccc(F)cc1)C(=O)c1snc(C(N)=O)c1N (stereo not drawn),inactive
6,O=[N+]([O-])c1ccc(Nc2ccccc2F)nc1,inactive
7,CC(=O)Nc1sc(/C(C#N)=C/c2ccc(Cl)c(Cl)c2)nc1-c1ccc(C)cc1,inactive
8,Cc1cc2oc(=O)cc(CN3CCOCC3)c2cc1Cl,inactive
9,O=C1/C(=C/Nn2cnnc2)c2ccccc2C(=O)N1c1ccccc1,inactive
10,CCCCn1c(CNC(=O)C23CC4CC(CC(C4)C2)C3)nnc1SCC(=O)Nc1ccc(C)cc1,35.5 µM (active)
11,COc1cccc(/C=C/c2nc(C#N)c(NCC(C)C)o2)c1,inactive
12,COC(=O)[C@@]1(Cc2ccc(F)cc2)[C@H]2c3cc(C(=O)N4CCCC4)n(Cc4ccccc4)c3C[C@H]2CN1C(=O)c1ccccc1,25.1 µM (active)
13,CC(C)c1cc(NCc2ccccn2)n2c(nc3ccccc32)c1C#N,inactive
14,CC(C)(C)[C@H](N)C(=O)N[C@H]1CCC2C3CC=C4C[C@@H](O)CC[C@]4(C)C3CC[C@@]21C (stereo partly drawn),37.7 µM (active)
15,COc1ccc(C/C(C)=N/NC(=S)Nc2ccccc2)cc1,35.5 µM (active)
16,CCc1nnc(NC(=O)c2ccc(Br)o2)s1,inactive
17,Cc1ccc(C2C=C(c3ccc(Cl)cc3)Nc3nc(NC(=O)c4ccco4)nn32)cc1 (stereo not drawn),inactive
18,COc1cc2nc(CN3CCN(S(=O)(=O)c4ccc(C)c(C)c4)CC3)nc(O)c2cc1OC,inactive
19,CC(=O)Nc1ccc(S(=O)(=O)NC(C)C(=O)NCC(c2ccco2)N2CCCCC2)cc1 (stereo not drawn),inactive
20,CC(C)Cn1nc(NC(=O)c2cccs2)c2cc3ccccc3nc21,inactive
21,CC(C)(NC(=O)c1cc(Cl)c2ccccc2c1O)C(=O)O,inactive

row,Compound,Potency
1,COc1ccc2c3c(cccc13)C(=O)CC2,inactive
2,Cc1cc(NC(=O)Nc2ccc(Cl)cc2)n(-c2ccccc2)n1,inactive
3,O=C(Nc1ccc(S(=O)(=O)N2CCCC2)cc1)c1ccc([N+](=O)[O-])o1,37.7 µM (active)
4,C=CCN1C(=O)/C(=C2\C(=O)Nc3ccccc32)S/C1=N/c1ccc(O)cc1,31.6 µM (active)
5,O=C(N/N=C/c1sc(N2CCOCC2)nc1-c1ccccc1)c1ccccc1Cl,inactive
6,COc1ccccc1C(=O)Nc1c(C(=O)N(C)Cc2ccccc2)sc2nc(C)c(Cl)c(C)c12,11.2 µM (active)
7,COc1ccc(-c2cc(C(F)(F)F)n3nc(C(=O)NCCN4CCOCC4)cc3n2)cc1,inactive
8,O=C1c2cccc3c([N+](=O)[O-])ccc(c23)C(=O)N1CC1CCCO1 (stereo not drawn),inactive
9,O=C(c1ccc(Cl)cc1)C(CN1CCCC1)c1ccccc1 (stereo not drawn),22.4 µM (active)
10,Cc1cccc(/C=N/c2sc3c(c2C#N)CCN(Cc2ccccc2)C3)c1O,inactive
11,CCOC(=O)N(C)[C@H]1C[C@H]2c3[nH]c4ccccc4c3CCN2C[C@H]1[C@H](C)O,inactive
12,O=C1OCCN1C(=O)[C@H]1[C@H](c2ccc(Cl)cc2)C(c2ccc(F)cc2)=NN1c1ccccc1,inactive
13,O=C(/C=C/c1cccnc1)c1cccc(O)c1,26.7 µM (active)
14,O=S(=O)(Nc1ccc(-c2cn3cccnc3n2)cc1)c1ccccc1,inactive
15,Cn1c(SCc2cc(O)nc(C(C)(C)C)n2)nnc1C(F)(F)F,inactive
16,COc1ccc(CNC2=NC(=O)CC(C(=O)Nc3ccc([N+](=O)[O-])cc3C)S2)cc1 (stereo not drawn),inactive
17,O=C(CCCCCn1c(=S)[nH]c2ccc(N3CCOCC3)cc2c1=O)NCc1ccc(Cl)cc1,inactive
18,COc1ccc(/C=C(\C)C(=O)c2c(C)cc(C)nc2O)cc1,inactive
19,Cc1ccc2cccnc2c1N,inactive
20,CCOC(=O)/C(=C\c1ccccc1)C(=O)CCN1CCOCC1,42.3 µM (active)
21,CC(=O)Nc1cc(-c2cccc(NS(C)(=O)=O)c2)cn2c(-c3cccc(C(F)(F)F)c3)cnc12,35.5 µM (active)

row,Compound,Potency
1,COc1ccc(/C=C/C(=O)N(C)c2ccccc2C(=O)O)cc1,inactive
2,CC1CCN(CCN=C(S)Nc2ccc(Cl)cc2)CC1,inactive
3,CC1=NN(c2ccccc2)C(=O)/C1=C/C=C/c1ccc(N(C)C)cc1,17.8 µM (active)
4,CCO/C(O)=C(/Sc1nc(-c2ccccc2)cc(-c2ccccc2)c1C#N)C(C)=O,inactive
5,CCc1ccccc1-n1c(C)nc2cc(C(=O)NCCc3ccc(Cl)cc3)ccc21,44.7 µM (active)
6,COc1ccc(Cl)cc1NC(=O)CN1C(=O)NC(C)(Cc2ccc(OC)c(OC)c2)C1=O (stereo not drawn),inactive
7,CCOC(=O)c1ccc(NS(=O)(=O)c2c(C)n(C)c(=O)n(C)c2=O)cc1,inactive
8,CCOC(=O)[C@]12Cc3c(cc(OC)c(OC)c3OC)[C@H]1N(CCC(=O)OC)C(=O)c1cc(OC)ccc12,22.4 µM (active)
9,COc1ccc(-n2c(=O)c(CCC(=O)NCCc3ccccc3F)nc3ccccc32)cc1,inactive
10,COc1cccc(C2C=C(c3ccc(OC)cc3OC)Nc3nnnn32)c1 (stereo not drawn),inactive
11,CCN1C(=O)c2cccc3c(S(=O)(=O)N4CCC(C)CC4)ccc1c23,inactive
12,COc1ccc(OCC(O)CNC(=O)c2c(-c3ccccc3)noc2C)cc1 (stereo not drawn),inactive
13,COCc1cc(C)nc2sc(C(=O)Nc3ccccc3F)c(N)c12,inactive
14,CCOCCCn1c(=N)c(C(=O)NCc2ccco2)cc2c(=O)n3ccccc3nc21,inactive
15,O=C(CSc1cc(Cl)ccc1Cl)NC1CCCc2ccccc21 (stereo not drawn),inactive
16,CN1C=CC(=C[N+](=O)[O-])N(C)C1=O,17.8 µM (active)
17,CCOC(=O)c1cc2c(=O)n3ccccc3nc2n(C(C)C)/c1=N/C(=O)C(C)(C)Oc1ccc(Cl)cc1,inactive
18,Cc1ccc(S(=O)(=O)Nc2nc3n(n2)C(c2ccc(Cl)cc2)C=C(c2ccccc2)N3)cc1 (stereo not drawn),inactive
19,Cc1ccc(S(=O)(=O)Nc2ccc3c(c2)CC(=O)N([C@H](C)CO)C[C@H](C)[C@H](CN(C)Cc2ccc4c(c2)OCO4)O3)cc1,35.5 µM (active)
20,COC(=O)c1ccc(/C=N/Nc2nc(C)c(C)s2)cc1,inactive
21,CCOc1ccc(C(=O)Oc2cc(C)nc(O)c2[N+](=O)[O-])cc1OCC,inactive
